High-throughput results (PubChem BioAssay)
KCNQ2 inh = rat KCNQ2 potassium channel inhibitors, primary screen, cell-based, CHO-K1, FluxOR thallium flux, B-score; B-score at 10 µM; 20 min; hits give low values; AID 2156, 2009; actives 1.1% (n = 310,000);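 active means fluorescence ratio B-score at most minus 3 library SDs, with starting brightness B-score within 2 library SDs, cut at about -5.5 in these data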
KCNQ2 enhance = potentiators of rat KCNQ2 potassium channel; B-score at 10 µM; CHO-K1 KCNQ2, FluxOR thallium flux fluorescence; hits give high values; actives 0.54% (n = 310,000); Potassium voltage-gated channel subfamily KQT member 2 (Rattus norvegicus), O88943;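 active means fluorescence ratio B-score at least 3 SD of library B-scores, with initial fluorescence B-score within 3 of them, cut at about 5.3 in these data; same plate scores as AID 2156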;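 further: B-score of peak minus minimum over baseline fluorescence ratio after K+ and Tl+ stimulus; positive B-score means potentiation of KCNQ2 with more thallium influx and brighter signal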
KCNQ2 block conf = rat KCNQ2 potassium channel inhibitors, confirmation, cell-based, thallium flux; activity change, negative = inhibition, % at 10 µM; AID 493025, 2011; actives 57% (n = 1,000); shares compounds with KCNQ2 inh; KCNQ2-expressing cells, inhibition; hits give low values;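 further: 0% = vehicle wells and values are ratio percent relative to vehicle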
KCNQ1 spec = human KCNQ1 channel inhibition, counter-screen for KCNQ2 inhibitor project, cell-based, FluxOR thallium flux; shares compounds with KCNQ2 inh; KCNQ1-expressing cells, FluxOR thallium flux fluorescence; hits give low values; activity change, negative = inhibition, % at 10 µM; actives 15% (n = 1,000);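 active means activity change at least 3 SD of negative controls below their mean in both duplicate wells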;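 further: CHO cells stably transfected with KCNQ1 and depolarized by potassium stimulus; peak minus minimum fluorescence over baseline after thallium addition; 0% = vehicle negative control and -100% = blank without thallium stimulus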
Target sequence (P51787 whole entry, looked up): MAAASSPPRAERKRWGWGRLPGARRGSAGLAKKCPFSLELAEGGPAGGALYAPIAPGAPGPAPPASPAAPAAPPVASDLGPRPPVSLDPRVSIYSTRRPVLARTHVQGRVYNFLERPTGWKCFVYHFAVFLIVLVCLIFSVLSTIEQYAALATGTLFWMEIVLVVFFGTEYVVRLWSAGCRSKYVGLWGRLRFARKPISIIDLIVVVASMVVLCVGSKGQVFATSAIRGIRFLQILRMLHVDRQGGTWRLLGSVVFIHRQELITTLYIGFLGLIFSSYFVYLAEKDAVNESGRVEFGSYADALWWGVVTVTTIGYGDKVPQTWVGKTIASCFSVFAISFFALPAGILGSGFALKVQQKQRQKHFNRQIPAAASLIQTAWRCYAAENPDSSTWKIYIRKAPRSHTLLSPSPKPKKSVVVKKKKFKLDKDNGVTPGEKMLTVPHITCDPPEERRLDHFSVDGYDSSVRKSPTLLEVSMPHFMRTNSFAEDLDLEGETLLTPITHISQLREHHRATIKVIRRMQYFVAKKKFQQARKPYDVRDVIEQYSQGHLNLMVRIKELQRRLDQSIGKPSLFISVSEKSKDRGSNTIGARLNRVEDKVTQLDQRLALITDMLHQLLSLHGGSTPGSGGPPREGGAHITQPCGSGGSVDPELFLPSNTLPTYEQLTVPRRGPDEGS
CHO parental ctr = thallium flux change in parental CHO cells, counter-screen for KCNQ2 inhibitor project; shares compounds with KCNQ2 inh; hits give low values; activity change, % at 10 µM; actives 14% (n = 1,000); AID 493029, 2011;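 further: 0% = vehicle negative controls with stimulus buffer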
KCNQ2 inh confirm = rat KCNQ2 channel inhibitors, confirmation, cell-based, automated patch clamp, single concentration; shares compounds with KCNQ2 inh; KCNQ2-expressing cells, automated patch clamp current; calls only at 10 µM; actives 49% (n = 550); AID 588531, 2011
Starred values were filed as active, the others as inactive; i = inactive; x = no result shown; + = active, no number. Sampled rows, rich in hits. Any-hit rate of the full collection: about 1.6%. Unless noted, how the calls were made is not given here.

SMILES | KCNQ2 inh | KCNQ2 enhance | KCNQ2 block conf | KCNQ1 spec | CHO parental ctr | others
Cn1c(COc2cccc3ccccc23)nnc1SCC(=O)OC1CCCCC1 | i | x | x | x | x
CCOc1ccc(OCC)c(S(=O)(=O)NCc2cccnc2)c1 | i | 0.53 | x | x | x
COc1cccc(NC(=O)Nc2ccc(C(C)(C)C)cc2)c1 | -8.68* | -8.68 | i | i | i
CCOC(=O)N1CCN(CC(=O)Nc2c(C(=O)OC)[nH]c3ccc(Cl)cc23)CC1 | i | 0.59 | x | x | x
N#Cc1c(NCCCO)nc(-c2ccccc2)c2c1CCCC2 | i | 1.11 | x | x | x
C=CCn1c(NCc2c[nH]c3ccccc23)nc2ccccc21 | -10* | -10 | -29.5%* | i | i | KCNQ2 inh confirm=+
CC(C)N1CCC(N2CCN(Cc3cc(F)ccc3-n3cccn3)CC2CCO)CC1 (centres undefined) | i | 1.51 | x | x | x
NC(=O)C1CCN(C(=O)c2cc3n(n2)C(C(F)(F)F)CC(c2ccco2)N3)CC1 (centres undefined) | i | 0.8 | x | x | x
O=C(COC(=O)C12CC3CC(CC(O)(C3)C1)C2)NC(=O)NCc1ccco1 | i | x | x | x | x
CN(C)S(=O)(=O)c1ccc(N2CCCC2)c(C(=O)NNC(=O)c2ccc(Br)cc2)c1 | -10* | -10 | -24.5%* | i | i | KCNQ2 inh confirm=+
NC(=O)COC(=O)c1oc2ccccc2c1CSc1ccc(Cl)cc1 | i | x | x | x | x
Cc1cc(C(=O)N/N=C/c2cccs2)no1 | i | 0.04 | x | x | x
O=C(Nc1cccc(Cl)c1Cl)Nn1cnnc1 | i | 0.35 | x | x | x
COc1cccc(CNC(=O)C2CCC(=O)N(CC3CCCCC3)C2)c1OC (centres undefined) | i | x | x | x | x
O=C(O)c1ccccc1SCC(=O)N1c2ccccc2Sc2ccccc21 | i | x | x | x | x
CCCN1CCN(CCCNC(=S)Nc2ccc3nc(N4CCN(CC)CC4)cc(C)c3c2)CC1 | i | 1.09 | x | x | x
COC(=O)/C(=C\C(=O)c1ccccc1)Nc1cccc(C(F)(F)F)c1 | -7.82* | -7.82 | i | i | i
CC(C)(Oc1ccc(Cl)cc1)C(=O)O | i | 0.32 | x | x | x
Cn1c(C(=O)N2CCc3ccccc3C2)cc2oc3ccccc3c21 | -10.7* | -10.7 | -16.5%* | i | i | KCNQ2 inh confirm=+
COc1ccccc1-c1cc(C(F)(F)F)nc(N2CCCCC2)n1 | -9.68* | -9.68 | i | i | i
CN1/C(=C\C(=O)Nc2ccc(Cl)cc2)C(C)(C)c2ccccc21 | -8.06* | -8.06 | -27.0%* | i | i | KCNQ2 inh confirm=i
C[C@@H](C(=O)NCCc1ccccc1F)N1C(=O)N2CCc3c([nH]c4ccccc34)[C@@]2(C)C1=O | i | x | x | x | x
O=C(Nc1ccc(O)cc1)c1ccc2c(c1)C(=O)N(Cc1ccco1)C2=O | i | 0.23 | x | x | x
O=C(NCCCN1CCCC1)c1cc2c(Cl)nc3ccccc3c2s1 | i | 1.61 | x | x | x
CCCNC(=O)NCCc1ccncc1 | i | 1.76 | x | x | x
SMILES | KCNQ2 inh | KCNQ2 enhance | KCNQ2 block conf | KCNQ1 spec | CHO parental ctr | others
Cc1ccc(C(C(=O)NCc2ccc(F)cc2)N(C(=O)c2csnn2)C2CC2)o1 (centres undefined) | -8.72* | -8.72 | -20.5%* | i | i | KCNQ2 inh confirm=+
S=C(NCCc1ccccc1)Nc1nccs1 | i | x | x | x | x
COc1ccc(OC)c(NC(=O)CSc2nnnn2C2CCCC2)c1 | i | x | x | x | x
Cc1ccc(S(=O)(=O)N(CC(=O)NCCC2=CCCCC2)Cc2ccccc2F)cc1 | -7* | -7 | i | i | i
O=C(CCCCCNc1nc(=S)[nH]c2ccccc12)NCCc1c[nH]c2ccccc12 | i | 3.34 | x | x | x
O=C(NCC(c1cccs1)N1CCOCC1)c1ccccc1NS(=O)(=O)c1ccc(Cl)c([N+](=O)[O-])c1 (centres undefined) | -6.24* | -6.24 | x | x | x
N#Cc1ccccc1/C=N/Nc1nc(-c2ccccc2)c2cc(Cl)ccc2n1 | i | 0.05 | x | x | x
Oc1cccc2ccc(/C=C/c3ccccc3Cl)nc12 | i | 0.23 | x | x | x
Cn1cc(C(=O)NCc2cccnc2)c(=O)c2cc(S(=O)(=O)N3CCCCCC3)ccc21 | i | x | x | x | x
CCCCn1cnc2c(c(-c3ccccc3)c(-c3ccccc3)n2Cc2ccco2)c1=N | -7.64* | -7.64 | -27.0%* | i | i | KCNQ2 inh confirm=i
CCOC(=O)c1cn2nc(-c3ccc(OC)cc3)cc2nc1C1CCN(C(=O)OC(C)(C)C)CC1 | -8.58* | -8.58 | i | i | i
